Results filed as inconclusive are left out. Unmarked numbers belong to inactive results. Active and inactive are the calls of the source. Calls come from the whole dose curve; as a rule, active = well fitted inhibition curve with a large enough effect; inconclusive = small, poorly fitted or top-dose-only effect; inactive = no such curve, though single readings can be large or run the other way.
test system: Zika virus NS2B-NS3 protease (unlinked complex); test: Primary screen GU Rhodamine qHTS for Zika virus inhibitors: Unlinked NS2B-NS3 protease assay (AID 1347159); settings: Recombinant ZIKV NS2B-NS3 protease, Rhodamine110 substrate fluorescence; series mostly up to 107 µM; activity change, negative = inhibition: at the top concentration; note: nearly all actives have a fitted effect of over 60% in size
Text: Avindra Nath, Ph.D., National Institute of Neurological Disorders and Stroke (NINDS), Bethesda, MD
Radhakrishnan Padmanabhan, Ph.D., Georgetown University (GU), Washington D.C.
Zika Virus causes congenital defects, including microcephaly and is associated with Guillain-Barre syndrome, eningoencephalitis and myelitis in infected adult. […] Using a target-based approach, we hope to establish a screening paradigm to uncover novel, cell-active NS2B-NS3 protease (Zika Virus) specific inhibitors from NCATS' collection of small molecules using qHTS.
Four assay panel was created to identify potential Zika Virus inhibitors. Namely, (1) GU unlinked NS2B-NS3 AMC tagged protease qHTS, (2) GU unlinked NS2B-NS3 Rhodamine tagged protease qHTS, (3) NINDS linked NS2B-NS3 AMC tagged protease qHTS, (4) NINDS linked NS2B-NS3 Rhodamine tagged protease qHTS. Active compounds were re-acquired and re-screened to confirm inhibition. Inhibitors were further screened against various confirmatory and counterscreens in dose response format.
Early Translation Branch (ETB)
National Center for Advancing Translational Sciences (NCATS), Rockville, MD
National Institute of Health (NIH), Bethesda, Maryland
Padmanabhan lab provided the NS2B hydrophilic domain and NS3 protease domain in a noncovalent complex used for the unlinked assay. Control compound aprotinin is obtained from Thermo Scientific (#78432; Waltham, Massachusetts). Rhodamine110 substrate ([N-Cbz]-Nle-Lys-Arg-Arg-Rhod110-Arg-Arg-Lys-Nle-[N-Cbz]) was purchased from either Genscript or Bachem.
1536-well Protease (Rhodamine110 Substrate) Assay:
Briefly, 3 microL of enzyme (25 nM final concentration), in assay buffer (10 mM Tris-HCl pH 8.0 with 0.01% Tween 20) were dispensed into a 1,536-well solid-bottom black plate (Greiner Bio One, Monroe, NC). Twenty-three nL of compounds (final concentration range 7.28 nM to 114 microM) or control Aprotinin (final concentration range 3.47 nM to 114 microM) were transferred via Wako Pin-tool (Wako Automation, Richmond, VA). Samples were incubated (room temperature, protected from light) for 15 minutes followed by a 1 microL Rhodamine110 substrate addition (1.5 microM final concentration). Plates were then immediately read on a ViewLux High-throughput CCD imager (PerkinElmer, Waltham, MA) equipped with FITC fluorescence optics (480(20) nm excitation, 540(25) nm emission), then incubated (room temperature, protected from light) for 15 minutes (~15% conversion). The change in fluorescence intensity over the 15-minute reaction period was normalized against no-inhibitor and no-enzyme controls and the resulting percent inhibition data were fitted to a 4-parameter Hill equation. Aprotinin was used as intraplate control.
% is set by controls: 0 for no effect and ±100 for the full control effect; potency is the fitted concentration of half-maximal effect.

Row | SMILES | activity change, negative = inhibition | Potency
1 | COc1cc(O)c2c(c1)C1(OC2=O)C(C)=CC(=O)C1O (stereo not given) | 8.23% | 
2 | N#Cc1cc(-c2n[nH]c(-c3ccncc3)n2)ccn1 | 1.37% | 
3 | CC(C)=CCC[C@](C)(O[C@@H]1O[C@H](CO)[C@@H](O)[C@H](O)[C@H]1O)[C@H]1CC[C@]2(C)[C@@H]1[C@H](O)CC1[C@@]3(C)CC[C@H](O)C(C)(C)C3[C@@H](O[C@@H]3O[C@H](CO)[C@@H](O)[C@H](O)[C@H]3O[C@@H]3O[C@@H](C)[C@H](O)[C@@H](O)[C@H]3O)C[C@]12C (stereo not given in full) | 17.5% [at 32.5 µM] | 
4 | Cc1cc(O[C@@H]2O[C@H](COC(=O)CC(=O)O)[C@@H](O)[C@H](O)[C@H]2O)c(C(C)C)cc1O | -8.19% [at 57.1 µM] | 
5 | NC1Nc2ccccc2C1(N)CC1NC(=O)C(Cc2ccccc2)NC(=O)C(Cc2ccccc2)NC1=O (stereo not given) | 18.1% [at 57.1 µM] | 
6 | Cc1occc(=O)c1O[C@@H]1O[C@H](CO[C@@H]2OC[C@](O)(CO)[C@H]2O)[C@@H](O)[C@H](O)[C@H]1O | 5.96% [at 57.1 µM] | 
7 | Cc1ncc(NC(=O)c2ccc(CN3CCN(C)CC3)c(C(F)(F)F)c2)cc1Nc1nccc(-c2cccnc2)n1 | 16.1% | 
8 | C/C=C(/C)C(=O)OC1C2OC2C2(CO2)C2C3OC(=O)C(C)C3CCC12C (stereo not given) | 2.87% | 
9 | COC(=O)C1=CO[C@@H](O[C@@H]2O[C@H](CO)[C@@H](O)[C@H](O)[C@H]2O)[C@H]2[C@@H]1C=C[C@]21C=C([C@H](C)OC(=O)/C=C/c2ccc(O[C@@H]3O[C@H](CO)[C@@H](O)[C@H](O)[C@H]3O)cc2)C(=O)O1 | 5.28% [at 32.5 µM] | 
10 | COc1cc(O)c2c(c1Cl)CC(C)OC2=O (stereo not given) | 5.58% | 
11 | C/C=C(\C)C(=O)OC1CC2C(CC=C3CC(OC4CC(OC)C(OC5CC(OC)C(OC6CC(OC)C(OC7CC(OC)C(OC8CC(OC)C(OC9OC(CO)C(O)C(O)C9O)C(C)O8)C(C)O7)C(C)O6)C(C)O5)C(C)O4)CCC32C)C2(O)CCC(C(C)=O)C12C (stereo not given) | 20.8% [at 19.1 µM] | 
12 | CC(C)CC[C@@H](O)[C@](C)(O)[C@H]1CC[C@@]2(O)C3=CC(=O)[C@@H]4C[C@@H](O)[C@@H](O)C[C@]4(C)[C@H]3CC[C@]12C | 17% | 
13 | CC1(C)CC[C@]2(C(=O)O[C@@H]3O[C@H](CO[C@@H]4O[C@H](CO[C@@H]5O[C@H](CO)[C@H](O)[C@H](O)[C@H]5O)[C@@H](O)[C@H](O)[C@H]4O)[C@@H](O)[C@H](O[C@@H]4O[C@H](CO)[C@@H](O)[C@H](O)[C@H]4O)[C@H]3O)[C@H](O)C[C@]3(C)C(=CCC4[C@@]5(C)CC[C@H](O[C@@H]6OC[C@@H](O)[C@H](O)[C@H]6O)[C@@](C)(C(=O)O)C5CC[C@]43C)[C@@H]2C1 (stereo not given in full) | 8.5% [at 19.1 µM] | 
14 | CC(C)(OC1OC(CO)C(O)C(O)C1O)C1CCC(O)(CO)C2CC(=O)C(C)(O)C2C1 (stereo not given) | 0.742% [at 57.1 µM] | 
15 | O=C(OCC(O)CO[C@@H]1O[C@H](C(=O)O)[C@@H](O)[C@H](O)[C@H]1O)c1ccccc1 (stereo not given in full) | -29.8% | 
16 | C=CC(C)(C)C12Nc3c(ccc4c3OC(C)(C)C=C4)C1(O)CC1C(=O)N3CCCC3C(=O)N12 (stereo not given) | -1.36% [at 57.1 µM] | 
17 | COc1cc(/C=C/CO[C@@H]2O[C@H](CO)[C@@H](O)[C@H](O)[C@H]2O)cc(OC)c1O[C@@H]1O[C@H](CO)[C@@H](O)[C@H](O)[C@H]1O | 2.57% [at 57.1 µM] | 
18 | CCC(C)C(=O)O[C@H]1C[C@](C)(O)[C@]23OC(C)(C)[C@H](C[C@H](OC(=O)c4ccccc4)[C@]2(COC(C)=O)[C@H]1OC(=O)C(C)CC)[C@H]3OC(C)=O (stereo not given in full) | 8.31% [at 32.5 µM] | 
19 | C=C1C2(C)CC3C4(C)C=CC(=O)OC(C)(C)C4CCC3(C)C1(C(=O)OC)C(=O)C(C)(O)C2=O (stereo not given) | -9.16% [at 57.1 µM] | 
20 | Cc1ccc(-c2c(-c3nn(C)c4ncnc(N5CCC(N6CCCCC6)C5)c34)cnn2C)cc1 (stereo not given) | -11.5% | 

Row | SMILES | activity change, negative = inhibition | Potency
21 | C=C(CO)C(=O)O[C@H]1C[C@@]23O[C@@H]2CC/C(=C/[C@H]2OC(=O)C(=C)[C@H]12)CO[C@H]3O | -16.7% | 
22 | O=C(O)CCc1ccc(NCc2cccc3c2CCCN3CCOc2ccccc2)cc1F |  | 3.16 µM (active)
23 | C[C@@H]1O[C@@H](O[C@H]2[C@H](Oc3cc(O)c(C(=O)CCc4ccc(O)cc4)c(O)c3)O[C@H](CO)[C@@H](O)[C@@H]2O)[C@H](O)[C@H](O)[C@H]1O | 6.03% | 
24 | CC1(C)C[C@@H]2[C@H](C1)[C@@]1(C)C[C@]13C(O)OC[C@]3(O)[C@H]2O (stereo not given in full) | 3.03% | 
25 | C[C@@H]1CCC2C(C)(C)[C@H](O)[C@H](O)C[C@]2(C)[C@@]12Cc1c(O)cc3c(c1O2)CN(CCCC(=O)O)C3=O (stereo not given in full) | -16.2% [at 57.1 µM] | 
26 | Cc1ccc(Nc2nnc(-c3ccc([N+](=O)[O-])cc3)o2)cc1Cl | 18.4% | 
27 | CC(=O)O[C@@H]1[C@H](OC(C)=O)C[C@@]2(C)C(CC[C@@H](C)[C@]23Cc2c(O)cc4c(c2O3)CN([C@@H](CCC(=O)O)C(=O)O)C4=O)C1(C)C (stereo not given in full) | -13.3% [at 32.5 µM] | 
28 | COC(=O)C1=CO[C@@H](O[C@@H]2O[C@H](CO)[C@@H](O)[C@H](O)[C@H]2O)/C(=C\CO)[C@@H]1CC(=O)OCCc1ccc(O)cc1 | -2.77% [at 57.1 µM] | 
29 | C=C1C(=O)O[C@@H]2C[C@]3(C)[C@@H](CCC(C)=O)[C@@H]3C[C@H]12 | -10.5% | 
30 | CC(C)C1(O)C=C2C(=O)CC3C(C)(C(=O)O)CCCC3(C)C2CC1 (stereo not given) | 5.15% | 
31 | COC(=O)C1=CO[C@@H](O[C@@H]2O[C@H](CO)[C@@H](O)[C@H](O)[C@H]2O)C2C1CC(O)C2C (stereo not given in full) | 23.3% | 
32 | C/C(=C\CCC(C)C1CC(O)C2(C)C3CCC4C(C)(C)C(OC5OCC(O)C(O)C5O)CCC45CC35CC(O)C12C)C(=O)O (stereo not given) | 16.6% [at 32.5 µM] | 
33 | COC(=O)C1=CO[C@@H](O[C@@H]2O[C@H](CO)[C@@H](O)[C@H](O)[C@H]2O)[C@@H]2[C@@H](C)[C@@H](O)C(O)[C@H]12 (stereo not given in full) | 4.97% [at 57.1 µM] | 
34 | CCCCS(=O)(=O)NC(Cc1ccc(OCCCCC2CCNCC2)cc1)C(=O)O (stereo not given) | 1.45% | 
35 | C[C@@H]1O[C@@H](O[C@H]2[C@H](O[C@H]3[C@H](O[C@H]4CC[C@@]5(C)C(CC[C@]6(C)C5CC=C5[C@@H]7CC(C)(C)C[C@@H](O)[C@]7(C)CC[C@]56C)[C@@]4(C)CO)O[C@H](C(=O)O)[C@@H](O)[C@@H]3O)O[C@H](CO)[C@H](O)[C@@H]2O)[C@H](O)[C@H](O)[C@H]1O (stereo not given in full) | -24.6% [at 32.5 µM] | 
36 | C[C@@H](NC(=O)c1cc(C(=O)N[C@@H](Cc2ccccc2)[C@H](O)CNC2CC2)cc(N(C)S(C)(=O)=O)c1)c1ccccc1 | 59.1% | 
37 | CCC1(O)CC2c3cc(OC)c(OC)cc3CCN2CC1CC(C)C (stereo not given) | 10.2% | 
38 | CCC1OC(=O)C(C)CC(C)C(=O)/C(C)=C/C(C)C(=O)/C=C/C1(C)O (stereo not given) | 11.7% | 
39 | C=C1CC2C(C)(CCC(=O)O)C(C(C)(C)O)CCC2(C)C2(C(=O)OC)C(=O)C(C)(O)C(=O)C12C (stereo not given) | -11.4% [at 57.1 µM] | 
40 | COc1ccc(C2COc3cc(O)ccc3C2)c(O)c1OC (stereo not given) | -8.99% | 

Reference: PubChem BioAssay (NCATS)
